According to PubChem BioAssay AID1159580 (chemical genetic matrix, 2015):
Values joined by “and” are separate entries in the source; they are usually repeats but may differ in a detail not shown here. Identical values can stand only once. Hit rate of the full screen: of about 5,500 compounds, about 2,000 (36%) were called active. Inconclusive results (about 18%) are left out. No stated cut-off is given here; in the data, active means normalized growth mostly below about 0.91 (no sharp cut-off); inconclusive means no clear call, values can overlap the other calls; inactive means mostly above about 0.92. Some of the results follow.

Test: chemical genetic growth profiling, strain panel (AID 1159580);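 further: tested at 20 µM; growth read once vehicle control cultures reached saturation at 30 °C; 1 = growth at the plate median or of vehicle wells; lower values mean less growth of the strain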
Settings: S. cerevisiae deletion strains, growth OD

Measured: normalized growth

CCC(=O)c1c(O)cc(O)cc1O
inactive: locus YAL013W, strain DEP1, hits give low values 1.01 | locus YAL021C, strain ccr4, hits give low values 0.953 | locus YAL026C, strain drs2, hits give low values 0.975 | locus YAL030W, strain snc1, hits give low values 0.983 | locus YBL061C, strain skt5, hits give low values 0.98 | locus YBR009C, strain hhf1, hits give low values 1.03 | locus YBR021W, strain FUR4, hits give low values 1.03 | locus YBR023C, strain chs3, hits give low values 0.994 | locus YBR171W, strain sec66, hits give low values 0.979 | locus YBR229C, strain ROT2, hits give low values 0.994 | locus YBR231C, strain swc5, hits give low values 0.987 | locus YBR279W, strain paf1, hits give low values 0.992 | locus YCL011C, strain gbp2, hits give low values 0.989 | locus YCL016C, strain dcc1, hits give low values 0.974 | locus YCL029C, strain bik1, hits give low values 0.982 | locus YCL069W, strain vba3, hits give low values 0.992 | locus YCR088W, strain abp1, hits give low values 0.991 | locus YDL005C, strain med2, hits give low values 0.977 | locus YDL035C, strain GPR1, hits give low values 1.01 | locus YDL040C, strain nat1, hits give low values 0.99 | locus YDL074C, strain BRE1, hits give low values 1 | locus YDL101C, strain DUN1, hits give low values 1.01 | locus YDL134C, strain PPH21, hits give low values 1.01 | locus YDL185W, strain tfp1, hits give low values 0.972 | locus YDL192W, strain arf1, hits give low values 0.981 | locus YDR001C, strain nth1, hits give low values 0.987 | locus YDR069C, strain doa4, hits give low values 0.983 | locus YDR101C, strain arx1, hits give low values 0.975 | locus YDR137W, strain rgp1, hits give low values 0.968 | locus YDR150W, strain NUM1, hits give low values 1 | locus YDR159W, strain sac3, hits give low values 0.995 | locus YDR162C, strain NBP2, hits give low values 1 | locus YDR195W, strain ref2 0.955 | locus YDR297W, strain sur2, hits give low values 0.982 | locus YDR318W, strain mcm21, hits give low values 0.977 | locus YDR334W, strain swr1, hits give low values 0.979 | locus YDR335W, strain msn5, hits give low values 0.986 | locus YDR388W, hits give low values 0.981 | locus YDR392W, strain spt3, hits give low values 0.968 | locus YDR502C, strain sam2, hits give low values 0.979 | locus YEL003W, strain gim4, hits give low values 0.99 | locus YEL037C, strain rad23, hits give low values 0.982 | locus YEL061C, strain CIN8 (second series), hits give low values 0.992 | locus YEL061C, strain CIN8, hits give low values 1 | locus YER015W, strain faa2, hits give low values 0.991 | locus YER016W, strain bim1, hits give low values 0.968 | locus YER110C, hits give low values 0.979 | locus YER111C, strain swi4, hits give low values 1 | locus YER155C, strain BEM2 (second series), hits give low values 0.983 | locus YER155C, strain BEM2, hits give low values 0.989 | locus YER167W, strain BCK2, hits give low values 1.01 | locus YFR010W, strain ubp6, hits give low values 0.998 | locus YGL078C, strain dbp3, hits give low values 0.975 | locus YGL086W, strain mad1, hits give low values 0.995 | locus YGL167C, strain pmr1, hits give low values 0.974 | locus YGL173C, strain kem1, hits give low values 1.01 | locus YGL227W, strain vid30, hits give low values 0.993 | locus YGL240W, strain doc1, hits give low values 1 | locus YGL248W, strain PDE1, hits give low values 1.01 | locus YGL253W, strain hxk2, hits give low values 0.986 | locus YGR078C, strain PAC10, hits give low values 1.01 | locus YGR135W, strain pre9, hits give low values 0.985 | locus YGR229C, strain SMI1, hits give low values 0.992 | locus YGR252W, strain gcn5, hits give low values 0.921 | locus YHR013C, strain ard1, hits give low values 0.938 | locus YHR027C, strain rpn1, hits give low values 1.01 | locus YHR030C, strain SLT2, hits give low values 1.01 | locus YHR079C, strain IRE1 (second series), hits give low values 0.978 | locus YHR079C, strain IRE1, hits give low values 1.03 | locus YHR094C, strain hxt1, hits give low values 0.983 | locus YHR129C, strain ARP1, hits give low values 0.999 | locus YHR142W, strain chs7, hits give low values 0.989 | locus YHR200W, strain rpn10, hits give low values 0.972 | locus YIL066C, strain RNR3, hits give low values 1.01 | locus YIL073C, strain SPO22, hits give low values 1.07 | locus YIL125W, strain kgd1, hits give low values 0.984 | locus YIR030C, strain dcg1, hits give low values 0.979 | locus YJL092W, strain hpr5, hits give low values 0.987 | locus YJL095W, strain BCK1 (second series), hits give low values 0.995 | locus YJL095W, strain BCK1, hits give low values 1 and 1.02 | locus YJL115W, strain asf1, hits give low values 0.996 | locus YJL129C, strain trk1, hits give low values 0.996 | locus YJL134W, strain LCB3, hits give low values 0.999 | locus YJL154C, strain vps35, hits give low values 0.975 | locus YJL164C, strain tpk1, hits give low values 0.993 | locus YJL166W, strain qcr8, hits give low values 0.991 | locus YJL168C, strain set2, hits give low values 0.979 | locus YJL187C, strain SWE1 (second series), hits give low values 1.01 | locus YJR043C, strain POL32, hits give low values 1.01 | locus YJR066W, strain TOR1, hits give low values 0.97 | locus YJR075W, strain HOC1, hits give low values 1.01
